# From PubChem BioAssay
# Only some compounds are listed: those with a hit (about 1.7% of all), similar ones and a draw of the others.
# eIF4E-4G inh = eIF4E/eIF4G interaction inhibition in translation initiation. P63073+Q04637. TR-FRET eIF4E-eIF4GI(517-606) binding, 2 h. inhibition, % at 21.7 µM. hit rate 0.37% among 220,000. AID 782;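 active = inhibition above about 30%, limit read from the data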;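 note: 0% = full FRET control wells and 100% = background wells lacking eIF4GI fragment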
# Target sequence (P63073 whole entry, looked up, the tested form may be a part): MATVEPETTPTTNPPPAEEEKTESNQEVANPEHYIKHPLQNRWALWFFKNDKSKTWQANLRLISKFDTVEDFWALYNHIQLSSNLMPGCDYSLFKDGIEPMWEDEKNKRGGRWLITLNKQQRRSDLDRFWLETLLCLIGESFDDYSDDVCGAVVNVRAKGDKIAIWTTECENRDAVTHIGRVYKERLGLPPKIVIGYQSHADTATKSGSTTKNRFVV
# Target sequence (Q04637 whole entry, looked up, the tested form may be a part): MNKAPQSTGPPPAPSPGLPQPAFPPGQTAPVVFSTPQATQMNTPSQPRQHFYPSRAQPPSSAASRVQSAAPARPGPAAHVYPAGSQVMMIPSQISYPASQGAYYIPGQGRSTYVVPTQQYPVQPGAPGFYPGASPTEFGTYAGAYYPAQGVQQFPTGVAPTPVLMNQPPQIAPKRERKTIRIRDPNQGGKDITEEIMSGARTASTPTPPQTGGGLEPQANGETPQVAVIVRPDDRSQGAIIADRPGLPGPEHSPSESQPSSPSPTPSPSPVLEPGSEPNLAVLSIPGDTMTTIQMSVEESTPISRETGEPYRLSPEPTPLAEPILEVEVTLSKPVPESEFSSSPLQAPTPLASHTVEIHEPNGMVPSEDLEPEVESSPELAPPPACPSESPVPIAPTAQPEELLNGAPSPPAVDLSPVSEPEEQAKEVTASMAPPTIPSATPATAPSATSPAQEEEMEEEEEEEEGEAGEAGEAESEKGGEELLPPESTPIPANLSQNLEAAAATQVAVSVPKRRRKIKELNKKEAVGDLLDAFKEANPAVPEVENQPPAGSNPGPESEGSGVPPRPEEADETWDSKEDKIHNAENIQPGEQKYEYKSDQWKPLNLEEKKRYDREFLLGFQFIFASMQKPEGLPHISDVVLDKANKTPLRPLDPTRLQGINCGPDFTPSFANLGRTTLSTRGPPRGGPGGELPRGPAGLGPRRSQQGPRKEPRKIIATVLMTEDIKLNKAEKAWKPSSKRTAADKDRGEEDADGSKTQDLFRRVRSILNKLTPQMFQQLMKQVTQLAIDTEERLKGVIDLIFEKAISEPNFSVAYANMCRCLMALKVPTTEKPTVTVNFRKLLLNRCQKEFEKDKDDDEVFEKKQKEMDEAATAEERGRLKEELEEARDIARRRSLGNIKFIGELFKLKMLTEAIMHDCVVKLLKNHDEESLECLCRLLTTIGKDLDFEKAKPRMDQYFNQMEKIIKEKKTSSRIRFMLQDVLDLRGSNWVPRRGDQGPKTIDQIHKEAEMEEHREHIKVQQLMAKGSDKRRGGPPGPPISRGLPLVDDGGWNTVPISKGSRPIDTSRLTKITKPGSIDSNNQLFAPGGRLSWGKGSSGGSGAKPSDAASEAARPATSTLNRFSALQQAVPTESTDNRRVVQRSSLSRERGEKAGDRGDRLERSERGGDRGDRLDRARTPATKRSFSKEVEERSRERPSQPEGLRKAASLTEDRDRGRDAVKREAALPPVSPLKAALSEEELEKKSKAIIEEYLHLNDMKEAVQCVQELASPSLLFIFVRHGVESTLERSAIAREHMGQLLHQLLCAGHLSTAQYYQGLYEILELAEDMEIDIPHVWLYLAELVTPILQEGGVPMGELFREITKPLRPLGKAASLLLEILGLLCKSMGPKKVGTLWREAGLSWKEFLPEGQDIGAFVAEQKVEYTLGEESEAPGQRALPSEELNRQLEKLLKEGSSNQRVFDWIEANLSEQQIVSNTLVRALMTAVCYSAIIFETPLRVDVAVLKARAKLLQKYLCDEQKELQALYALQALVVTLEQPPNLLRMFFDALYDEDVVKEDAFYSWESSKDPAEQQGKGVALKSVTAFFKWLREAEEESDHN
# eIF4H inh = inhibitors of RNA binding by human eIF4H; hit rate 0.94% among 290,000; inhibition, % at 35 µM; Q15056; eIF4H fluorescence polarization binding assay;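 note: calls also rest on retests at 20 µM and on dose response follow-up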
# EBV gp42 block = blocks Epstein-Barr virus glycoprotein 42 binding | Q1HVG2 | Fluorescence polarization binding assay, mP read-out | inhibition, % (tested at 21.74 µM) | hit rate 0.42% among 220,000 | AID 1085; in the data active = inhibition above about 50%
# PABP FP inh = PABP-poly(A) binding inhibition; calls only at 35 µM; AID 2014; PABP-poly(A) RNA binding, fluorescence polarization; P11940; hit rate 1% among 290,000;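 note: calls also rest on retests at 20 µM and on dose response follow-up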
# PABP1 MLLE inh = inhibitors of microRNA-mediated deadenylation, human PABP1 MLLE binding; P11940; GST-MLLE / FITC-PAM2 fluorescence polarization; inhibition, % at 20 µM; hit rate 0.36% among 360,000; AID 588489; in the data active = inhibition above about 35%, passing the limit was not always enough;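 note: plate controls were DMSO wells with GST-MLLE for no effect and wells lacking GST-MLLE protein for full effect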
# Starred values were filed as active, the others as inactive; i = inactive; ? = inconclusive; . = no result shown; + = active, no number; [ ] = another dose, or the depositor's remark. Unless noted, the rule behind the calls is not given here.
SMILES,eIF4E-4G inh,eIF4H inh,EBV gp42 block,PABP FP inh,PABP1 MLLE inh
Oc1c(C(c2cccs2)N2CCN(c3ccccc3)CC2)ccc2cccnc12 (configuration not stated),35.5*[fluorescence artefact?],4.0,-2.4,i,.
O=C(Nc1cccnc1)c1cc2c(ccc3ccccc32)o1,75.7*,-16.0,-19.2,i,-1.4
Cc1cc(NCCCCCCCNc2cc(C)nc3cc([N+](=O)[O-])ccc23)c2ccc([N+](=O)[O-])cc2n1,.,.,.,.,-86.0
CC(=O)Nc1ccc(NC(=O)CCC(=O)Oc2ccc(C)cc2)cc1,.,13.6,.,i,1.8
Cc1c(-n2c(O)c(C3=c4ccccc4=NC3=O)sc2=O)c(=O)n(-c2ccccc2)n1C,-2.7,-7.7,-60.1,i,46.9*
CC(C)N1CCC(C)(C(=O)Nc2cccc(Oc3ccccc3)c2)C1 (configuration not stated),.,.,.,.,-52.6
CCOC(=O)c1c(C)oc2c1c(C(c1ccccc1)N1CCOCC1)c(O)c1ccccc12 (configuration not stated),-3.5,-7.4,-23.2,i,9.9
C[C@H](NC(=O)[C@@H]1Cc2ccccc2CN1)C(=O)NCC1CCCO1 (some centres not stated),.,-6.3,.,i,3.3
O=C(CN1C(=O)NC2(CCCCCC2)C1=O)Nc1ccc(Br)cc1Br,.,.,.,.,-0.6
c1ccc(NC2=NCCN2CCC2CCCCC2)cc1,.,-13.8,.,i,-1.1
COc1ccccc1C(=O)NCCSCc1c(F)cccc1Cl,.,-8.8,.,i,4.9
CCOc1ccc(Br)cc1S(=O)(=O)NCCN1CCCC1,.,-10.8,.,i,0.4
O=C(COC(=O)Cc1ccc(F)cc1)NCc1ccco1,8.4,92.8*,-13.7,+,-12.3
CCO[C@@H]1OC(C(=O)O)=C[C@H](C)[C@H]1CCCO,-1.4,34.3,-14.4,+,-5.5
CN(C)S(=O)(=O)Nc1cc(Cl)cc(Cl)c1,0.8,12.0,3.7,i,3.8
CCOc1ccc(S(=O)(=O)NC2CCCCCC2)cc1,-3.8,-6.0,1.9,i,-9.2
COc1cc(-c2nnc(SCc3cc(=O)oc4cc(O)c(O)cc34)o2)cc(OC)c1OC,14.3,92.3*,29.9,+,-121.5
CCc1ccc(NC(=O)c2ccc3ncsc3c2)cc1,-4.3,-1.8,146.0*,i,.
O=C(NC(=S)NC1CCSC1=O)c1cccc([N+](=O)[O-])c1 (configuration not stated),.,-5.9,.,i,42.2*
CC(Nc1cccnc1)=C(C#N)C#N,4.9,-6.5,-2.9,i,-2.5
Cc1c(-n2c(SCC(=O)NC(C)C)nc3ccccc3c2=O)c(=O)n(-c2ccccc2)n1C,6.6,6.2,-10.4,i,-1.3
CCOC(=O)c1cn2ccc(C)cc2n1,3.7,-2.1,-15.9,i,18.0
C=CCn1c(-c2ccco2)n[nH]c1=S,66.6*,-0.5,-44.7,i,-23.2
COc1ccc(CN2C(=O)C(CC(=O)NC(c3ccccc3)c3ccccc3)CC(C(=O)N(C(C)C)C(C)C)=C2C)cc1 (configuration not stated),.,.,.,.,-7.8
COc1ccc(OC)c(NC(=O)CSC2=NCCS2)c1,-0.8,1.6,-25.0,i,39.6*
SMILES,eIF4E-4G inh,eIF4H inh,EBV gp42 block,PABP FP inh,PABP1 MLLE inh
Cc1[nH]n(-c2ncc(-c3ccc(Cl)cc3)s2)c(=O)c1C(c1ccc(Cl)cc1)C(C#N)C#N (configuration not stated),3.0,86.0,1.7,+,4.6
O=C(CNS(=O)(=O)c1cccs1)N1CCCCC1,.,3.0,.,i,7.5
Nc1ccc2oc3ccc(N)cc3c(=O)c2c1,.,79.0*,-21.1,+,16.3
COc1cc(OCC(=O)NC(C)C)cc2c1C(=O)O[C@@H](C)CCCC(=O)CCCCC2,.,-1.4,.,i,-0.8
CCOC(=O)c1cc(C)sc1/N=C/C1C(=O)CCCC1=O,4.9,17.0,-11.8,i,19.0
O=c1[nH]c(CN2CCOCC2)nc2ccccc12,-0.9,4.0,-7.2,i,5.0
COc1ccc(C2Nc3cccc4cccc(c34)N2)cc1Br,.,62.5*,.,i,-3.9
CCOC(=O)c1ccc(N2C(=O)C3C(C2=O)C(C(=O)c2ccc(Cl)cc2)N2CCCC32)cc1 (configuration not stated),-16.6,?,93.6*,?,-14.1
O=C(NC(=S)Nc1cccc2cccnc12)c1ccccc1,-0.5,4.2,2.6,i,39.1*
CC(C)c1onc(C(=O)NC2CCCC2)c1[N+](=O)[O-],0.8,8.3*,-8.0,+,15.7
O=C(NCc1cccnc1)/C(=C/c1ccco1)NC(=O)c1ccccc1,-6.2,-9.3,5.5,i,15.1
CCC(c1nnc(SCC(=O)Nc2ccc(C(=O)N(C)C)cc2)n1Cc1ccccc1)N(C)C (configuration not stated),.,-4.7,.,i,-7.2
CC1(C)c2ccccc2N2CCC(=O)NC21/C=C/c1ccco1 (configuration not stated),2.9,?,-36.4,+,-74.8
NCCCC[C@@H](C(=O)N1CCNCC1)n1cc(CN)nn1,.,.,.,.,-6.0
CCn1c(N)c(C(=O)NCCCOC)sc1=S,-3.5,1.2,-16.3,i,20.9
CCOc1ccccc1N(CC)C(=O)c1nn(C)c2c1CSc1ccccc1-2,.,-0.9,.,i,21.0
COC(=O)CCC(=O)OC1(C)C(=O)C=C2C=C3CCCN3C=C2C1=O (configuration not stated),10.6,106.7*,11.2,+,-7.4
C/C(CC(=O)N1CCN(C=O)CC1)=N\NC(=O)c1cc2ccccc2cc1O,2.9,102.1*,11.5,+,20.3
CC(=O)Nc1ccc(S(=O)(=O)NCCNS(=O)(=O)c2ccc(NC(C)=O)cc2)cc1,.,-6.2,.,i,-1.8
COCCn1c(SCC(=O)NC2(C#N)CCCCC2)nc2ccccc2c1=O,.,.,.,.,4.7
Cc1nc2cc(Cl)ccc2n1-c1ccccc1,-4.5,-5.2,-0.6,i,-7.6
COc1ccccc1N(Cc1cc(=O)[nH]c2ccccc12)C(=O)c1ccccc1,58.5*,-2.2,-18.3,i,-0.9
Cc1cc(C)cc(N2C(=O)CC(Sc3ccccc3C(=O)O)C2=O)c1 (configuration not stated),4.8,-4.0,-6.0,i,41.1*
O=C(Nc1nccs1)C(c1ccccc1)N1CCCC1 (configuration not stated),-3.5,2.0,65.4*,i,2.7
CCOC(=O)c1ccc(S(=O)(=O)NNC(=O)COc2cccc(C)c2)cc1,1.6,0.2,-11.6,i,0.7
Cn1cc(C(=O)N/N=C/C(Br)=C\c2ccccc2)ccc1=O,-3.2,56.7*,2.1,+,-6.3
C/C(=N\Nc1ccc(C(F)(F)F)cn1)c1ccncc1,-1.3,+,-3.6,+,1.7
